Among the data in PubChem BioAssay AID722 (NMMLSC, 2007) are inhibition values, retold here.

The structures appear in SMILES notation. Out of some 1,300 compounds screened, about 40 (3%) were called active. What follows is part of a selection rich in actives, with near analogues and random picks from the rest. Unmarked numbers belong to inactive results. Cut-off read from the data, not from the text of the source: active = inhibition above about 30%; inactive = the rest.

What is called inhibition is the relative decrease from the control value, in per cent.

Sequence of fMet-Leu-Phe receptor (Homo sapiens) (P21462 whole entry, looked up): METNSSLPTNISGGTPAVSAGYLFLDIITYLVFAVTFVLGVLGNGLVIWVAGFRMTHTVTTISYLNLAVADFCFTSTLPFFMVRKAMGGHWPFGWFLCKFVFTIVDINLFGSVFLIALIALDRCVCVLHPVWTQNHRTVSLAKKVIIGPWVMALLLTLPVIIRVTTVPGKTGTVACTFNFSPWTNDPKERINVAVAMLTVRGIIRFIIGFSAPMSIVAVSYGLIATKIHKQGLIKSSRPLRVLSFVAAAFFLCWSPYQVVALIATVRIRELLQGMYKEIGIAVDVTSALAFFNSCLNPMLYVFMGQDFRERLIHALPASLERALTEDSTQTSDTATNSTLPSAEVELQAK

This test concerns the target fMet-Leu-Phe receptor (Homo sapiens) (UniProt P21462). Kind of test: FPR1 fluorescent ligand binding inhibitors, primary screen, cell-based, flow cytometry, SAR analysis (AID 722). Particulars: FPR-expressing cells, stronger effect = higher value, concentration not given here.
Turning to `CCc1cc2c(=O)c(-c3nc4ccccc4n3C)c(C)oc2c(CN2CCCCC2)c1O`, the inhibition was -12.9%. Next, `COc1cc(C2C(C(=O)c3cc4ccccc4o3)=C(O)C(=O)N2CCN(C)C)ccc1O` (centres undefined): 88.7% (active); `COc1ccc(C2NC(=O)C(=O)/C2=C(\O)c2ccc(Cl)cc2)cc1` (centres undefined): -4.8%.

Regarding `COc1ccc(/C(O)=C2/C(=O)C(=O)N(CCc3c(C)[nH]c4ccccc34)C2c2ccc(Cl)cc2)cc1` (centres undefined), the inhibition is 4.2%. As to `O=c1c2cccnc2n(Cc2ccccc2F)c(=O)n1Cc1ccccc1`, the inhibition is -7.5%. Turning to `Cc1ccccc1C(=O)N1C(=S)C(c2ccc(F)cc2)=NC12CCN(C)CC2`, the inhibition was 3.3%.

As for `COc1cc(C2C(C(=O)c3cc4ccccc4o3)=C(O)C(=O)N2CCCN(C)C)cc(OC)c1OC` (centres undefined), the inhibition is 14.6%. In the case of `Cc1nnc(N2C(=O)C(=O)/C(=C(/O)c3ccc(F)cc3)C2c2cccc(Oc3ccccc3)c2)s1` (centres undefined) it was -8.8%; in that of `CC(C)c1ccc(C2/C(=C(\O)c3ccccc3)C(=O)C(=O)N2Cc2cccnc2)cc1` (centres undefined), 40.5% (active). Take `COc1ccc(-c2c(C)[nH]n3c(=O)c4c(nc23)CCCC4)cc1`: the inhibition was 73% (active). In the case of `O=C(O)CCCN1C(=O)C(=O)/C(=C(/O)c2ccccc2)C1c1ccc(F)cc1` (centres undefined) it was 5.5%; in that of `COc1ccc(C2C(C(=O)c3cccs3)=C(O)C(=O)N2CCCn2ccnc2)c(OC)c1` (centres undefined), 1.7%; in that of `COCCCN1C(=O)C(=O)/C(=C(/O)c2ccccc2)C1c1cc(OC)ccc1OC` (centres undefined), 11.4%. In the case of `O=C(Oc1ccc2c(=O)c(Oc3ccccc3Br)c(C(F)(F)F)oc2c1)c1cccs1` it was 37.2% (active); in that of `CCc1c(C)sc(NC(=O)c2cccc(F)c2)c1C(=O)OC`, -9.8%; in that of `O=C1CSC(c2ccc(F)cc2)N1c1ccccc1F` (centres undefined), -3%. In the case of `COc1ccc(C2/C(=C(\O)c3ccccc3)C(=O)C(=O)N2CCN2CCOCC2)c(OC)c1` (centres undefined) it was 17%.

Turning to `CCc1cc2c(=O)c(-c3nc4ccccc4n3C)c(C)oc2cc1OC(C)=O`, the inhibition is 78.9% (active).

`COc1ccc(C2C(C(=O)c3cc4ccccc4o3)=C(O)C(=O)N2CCN(C)C)cc1OC` (centres undefined): the inhibition was 66.9% (active). Next, `CCc1cc2c(=O)c(-c3nc4ccccc4n3C)c(C)oc2cc1O`: -2.5%; `O=C1CC(c2cccc(Cl)c2)C2=C(CC(c3cccs3)CC2=O)N1` (centres undefined): 10.4%.

On to `COc1cccc(C2C(C(=O)c3cccs3)=C(O)C(=O)N2CCc2ccccc2)c1` (centres undefined), for which the inhibition is 15.8%. Next, `CC(C)(C)c1ccc(C2/C(=C(\O)c3ccccc3)C(=O)C(=O)N2Cc2cccnc2)cc1` (centres undefined): -8.3%; `O=C1CSC(c2cccc(F)c2)N1c1c(F)cccc1F` (centres undefined): 0.4%; `CC(C)c1ccc(C2/C(=C(\O)c3ccc(F)cc3)C(=O)C(=O)N2CCCN2CCOCC2)cc1` (centres undefined): -6%. Consider `Cc1ccc(/C(O)=C2\C(=O)C(=O)N(CC3CCCO3)C2c2ccc([N+](=O)[O-])cc2)cc1` (centres undefined), for which the inhibition is -3.9%. As to `CN1C(=O)C(=O)/C(=C(\O)c2ccc(Cl)cc2)C1c1ccc(Cl)cc1` (centres undefined), the inhibition is -3.2%. Next, `COCCCN1C(=O)C(=O)/C(=C(/O)c2ccccc2)C1c1ccc2c(c1)OCO2` (centres undefined): -1.2%. In the case of `COC(=O)c1c(NC(=O)c2ccoc2C)sc(C)c1C` it was 5.4%. In the case of `COc1cccc(C2/C(=C(/O)c3ccc(Cl)cc3)C(=O)C(=O)N2c2ccc(C)c(Br)c2)c1` (centres undefined) it was 0.2%. In the case of `COCCCN1C(=O)C(=O)/C(=C(/O)c2ccc(C)cc2)C1c1ccc(C(C)C)cc1` (centres undefined), the inhibition was 2.7%. Regarding `O=C(NC(c1nnc(-c2ccccc2)o1)c1ccccc1F)c1ccc(F)cc1` (centres undefined), the inhibition was -6%. In the case of `Cn1c(OCc2cccnc2)nc2c1c(=O)n(Cc1ccc(F)cc1)c(=O)n2C` it was 1%. Next, `O=C(O)COc1ccc(N2C(=O)C(=O)/C(=C(\O)c3ccccc3)C2c2cccc(F)c2)cc1` (centres undefined): -6.1%. For `COc1ccc(N(C(=O)c2cccnc2)S(=O)(=O)c2cccs2)cc1`, the inhibition is 13%.

As for `COC(=O)c1c[nH]n2c(=O)cc(C3CCNCC3)nc12`, the inhibition was -1.9%. With `COc1ccc(Oc2c(C(F)(F)F)oc3cc(OC(=O)c4ccco4)ccc3c2=O)cc1`, the inhibition is 9.6%. In the case of `O=C1C(=O)N(c2nc3ccccc3s2)C(c2cccc(F)c2)/C1=C(\O)c1ccccc1` (centres undefined) it was 4.3%; in that of `O=C(O)CCCN1C(=O)C(=O)/C(=C(/O)c2ccccc2)C1c1ccc(Br)cc1` (centres undefined), 1.2%; in that of `Cc1ccc(/C(O)=C2\C(=O)C(=O)N(Cc3cccnc3)C2c2ccc(Br)cc2)cc1` (centres undefined), 61.8% (active). Next, `O=C1C(=O)N(c2cccnc2)C(c2ccccc2[N+](=O)[O-])/C1=C(/O)c1ccccc1` (centres undefined): -2.9%; `COc1ccc(C2/C(=C(/O)c3ccccc3)C(=O)C(=O)N2c2ccc(C)c(Br)c2)c(OC)c1` (centres undefined): -1.6%; `COc1ccc(-c2c(C(F)(F)F)oc3cc(OC(=O)c4ccco4)ccc3c2=O)cc1OC`: 43.5% (active). Next, `COc1ccc(C2C(C(C)=O)=C(O)C(=O)N2Cc2ccco2)cc1OC` (centres undefined): 1.8%; `CCOC(=O)Cc1c(C)nc2c(-c3ccccc3)c(-c3ccccc3)[nH]n2c1=O`: -11.4%; `CCOc1ccccc1C1CC(=O)NC2=C1C(=O)CC(c1ccccc1Cl)C2` (centres undefined): -7.2%. Consider `COc1ccccc1-c1c(C(F)(F)F)oc2cc(OC(=O)c3ccco3)ccc2c1=O`, for which the inhibition is 59% (active). In the case of `COc1cccc(Oc2c(C(F)(F)F)oc3cc(O)ccc3c2=O)c1` it was 9.2%. Next, `Cc1sc2c(c1C)c(=O)n(Cc1ccccc1)c(=O)n2Cc1ccccc1F`: 38.5% (active). Next, `Cc1cc(N2C(=O)CSC2c2ccccc2F)ccc1Br` (centres undefined): 0.4%.

`O=C(c1ccccc1F)N(Cc1ccco1)Cc1ccccc1F`: the inhibition is 9.3%.

Turning to `CCc1c(C)nc2c(-c3ccccc3OC)c(C)[nH]n2c1=O`, the inhibition was 5.5%. In the case of `CCc1cc2c(=O)c(-c3nc4ccccc4s3)c(C)oc2cc1OC(C)=O` it was 4%; in that of `COc1ccc(/C(O)=C2/C(=O)C(=O)N(CCc3c[nH]c4ccccc34)C2c2ccc(C(C)C)cc2)cc1` (centres undefined), 43.8% (active); in that of `O=C(c1ccccc1)N(Cc1ccco1)Cc1ccco1`, 7.4%. With `COc1ccccc1-c1c(C(F)(F)F)oc2cc(OC(=O)N3CCOCC3)ccc2c1=O`, the inhibition is 9.4%. Next, `COc1ccc(C2/C(=C(\O)c3ccccc3)C(=O)C(=O)N2c2cccc(Cl)c2)c(OC)c1` (centres undefined): 47.6% (active); `O=C(C1=C(O)C(=O)N(CCCn2ccnc2)C1c1cccnc1)c1ccco1` (centres undefined): 33.2% (active); `O=C1C(=O)N(CCO)C(c2cccc(F)c2)/C1=C(/O)c1ccccc1` (centres undefined): -7.5%. Consider `CCSC1=C(C#N)C(c2ccc3c(c2)OCO3)CC(=O)N1` (centres undefined), for which the inhibition was -2.1%. In the case of `O=C1C(=O)N(c2nncs2)C(c2ccc(F)cc2)/C1=C(\O)c1ccccc1` (centres undefined) it was 5.9%. For the molecule `O=c1c2cccnc2n(Cc2ccccc2F)c(=O)n1Cc1cccs1`, the inhibition is -0.6%. In the case of `CCCN(C(=O)c1cccc(NC(=O)[C@H]2[C@@H]3C[C@@H]4[C@H]2C(=O)O[C@@H]4C3)c1)c1ccccc1F` it was -2.9%; in that of `CC(=O)C1=C(O)C(=O)N(CCc2c(C)[nH]c3ccccc23)C1c1cccc([N+](=O)[O-])c1` (centres undefined), 9.3%. Next, `COc1ccc(/C(O)=C2/C(=O)C(=O)N(c3ccc(C)c(Br)c3)C2c2ccc(O)cc2)cc1` (centres undefined): -5.2%. In the case of `Cc1cccc(N2C(=O)C(=O)/C(=C(/O)c3ccccc3)C2c2cccc(F)c2)c1` (centres undefined) it was 4.1%; in that of `COc1cc(C2C(C(C)=O)=C(O)C(=O)N2c2ccc(Br)cc2)ccc1O` (centres undefined), 35.8% (active); in that of `CCOC(=O)c1c(NC(=O)c2cc(F)c(F)cc2Cl)sc2c1CCC2`, -9.6%. Take `COc1ccc(OC)c(C2/C(=C(\O)c3ccccc3)C(=O)C(=O)N2c2nc3ccccc3s2)c1` (centres undefined): the inhibition is -1.7%.

On to `CC(C)(C)c1ccc(C2/C(=C(\O)c3ccc(F)cc3)C(=O)C(=O)N2Cc2cccnc2)cc1` (centres undefined), for which the inhibition was -1.6%.

As to `COC(=O)c1c(NC(=O)c2ccc(C)cc2)sc(C)c1C`, the inhibition is -13.3%. In the case of `COC(=O)c1c(NC(=O)c2cccc(Br)c2)sc2c1CCCC2` it was -4.7%. `COc1ccc(/C(O)=C2\C(=O)C(=O)N(CCN3CCOCC3)C2c2ccc(Br)cc2)cc1` (centres undefined): the inhibition is 2.9%. As to `COc1ccc(Oc2c(C(F)(F)F)oc3cc(OC(=O)c4c(OC)cccc4OC)ccc3c2=O)cc1`, the inhibition was 2.9%. Next, `Cc1ccc(/C(O)=C2\C(=O)C(=O)NC2c2ccc(F)cc2)cc1` (centres undefined): 10%. Next, `Cc1onc(-c2c(Cl)cccc2Cl)c1C(=O)N1CCCC(C)C1` (centres undefined): -2.1%; `COCCN1C(=O)C(=O)/C(=C(/O)c2ccccc2)C1c1cc(OC)ccc1OC` (centres undefined): 69.8% (active). Consider `CCOC(=O)c1sc(N2C(=O)C(=O)/C(=C(/O)c3ccccc3)C2c2ccc(C(C)C)cc2)nc1C` (centres undefined), for which the inhibition was 7.9%. As for `CCOC(=O)c1c(NC(=O)c2ccco2)sc(C)c1C`, the inhibition is -1.8%.

Turning to `O=C(C1=C(O)C(=O)N(CCCN2CCOCC2)C1c1cccnc1)c1cc2ccccc2o1` (centres undefined), the inhibition was 22.2%. For `O=C(C1=C(O)C(=O)N(CC2CCCO2)C1c1cccs1)c1ccco1` (centres undefined), the inhibition is -9.5%.

On to `O=C1C(=O)N(CCO)C(c2ccc([N+](=O)[O-])cc2)/C1=C(/O)c1ccc(Cl)cc1` (centres undefined), for which the inhibition is -5.4%. In the case of `O=C(C(Cc1ccccc1)N1Cc2ccccc2C1=O)N1CCCCCC1` (centres undefined) it was 0.8%; in that of `O=C1C(=O)N(CCN2CCOCC2)C(c2cccs2)/C1=C(\O)c1ccc(S(=O)(=O)N2CCOCC2)cc1` (centres undefined), -1.3%; in that of `COc1cc(C2C(C(=O)c3cc4ccccc4o3)=C(O)C(=O)N2c2nnc(C)s2)ccc1O` (centres undefined), -5.6%.

Regarding `CCCCCCOc1cccc(N2C(=O)C(=O)/C(=C(\O)c3ccccc3)C2c2ccc(C(C)C)cc2)c1` (centres undefined), the inhibition is -11.9%. As for `O=C1CC(c2ccccc2)C2=C(CC(c3cccs3)CC2=O)N1` (centres undefined), the inhibition was -21.7%. In the case of `COc1ccc(C2CC(=O)C3=C(C2)NC(=O)CC3c2cccs2)cc1OC` (centres undefined) it was -3.3%. In the case of `CC(C)CN1C(=O)c2ccccc2C(C(=O)N2CCCC2)C1c1cccs1` (centres undefined) it was 4.5%; in that of `O=C1C(=O)N(Cc2cccnc2)C(c2ccc(Br)cc2)/C1=C(\O)c1ccc(F)cc1` (centres undefined), -5.5%. Turning to `COc1ccc(C2C(C(=O)c3ccco3)=C(O)C(=O)N2CCN2CCOCC2)c(OC)c1` (centres undefined), the inhibition was 49.5% (active). With `COc1ccc(C2/C(=C(\O)c3ccccc3)C(=O)C(=O)N2c2ccc(C)c(Cl)c2)c(OC)c1` (centres undefined), the inhibition was -4.3%. With `CCOC(=O)c1c(NC(=O)c2ccco2)sc2c1CCC(C)C2` (centres undefined), the inhibition was -0.4%. Next, `CCCCN(Cc1ccco1)C(=O)c1noc2c1CCCCC2`: 0.1%.
